Reference: PubChem BioAssay AID1159580 (chemical genetic matrix, 2015)
Among all 5,500 compounds or so, about 2,000 (36%) were called active. Roughly 18% stayed inconclusive and do not appear here. No stated cut-off is given here; in the data, active means normalized growth mostly below about 0.91 (no sharp cut-off); inconclusive means no clear call, values can overlap the other calls; inactive means mostly above about 0.92. This is one part of the list.

Assay: chemical genetic growth profiling, strain panel (AID 1159580);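 further: tested at 20 µM; growth read once vehicle control cultures reached saturation at 30 °C; 1 = growth at the plate median or of vehicle wells; lower values mean less growth of the strain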
Settings: S. cerevisiae deletion strains, growth OD

Measured: normalized growth

C#CCCCCCCCCCCCC(=O)CC(O)COC(C)=O (centres undefined)
inactive: locus YAL021C, strain ccr4, active compounds read low 0.964 | locus YAL026C, strain drs2, active compounds read low 0.982 | locus YAL030W, strain snc1, active compounds read low 0.983 | locus YBL061C, strain skt5, active compounds read low 0.977 | locus YBR009C, strain hhf1, active compounds read low 0.991 | locus YBR021W, strain FUR4, active compounds read low 0.91 | locus YBR023C, strain chs3, active compounds read low 0.978 | locus YBR171W, strain sec66, active compounds read low 0.963 | locus YBR229C, strain ROT2, active compounds read low 0.953 | locus YBR231C, strain swc5, active compounds read low 0.977 | locus YBR279W, strain paf1, active compounds read low 0.986 | locus YCL011C, strain gbp2, active compounds read low 0.936 | locus YCL016C, strain dcc1, active compounds read low 0.984 | locus YCL061C, strain MRC1, active compounds read low 0.999 | locus YCL069W, strain vba3, active compounds read low 0.975 | locus YCR088W, strain abp1, active compounds read low 0.974 | locus YDL005C, strain med2, active compounds read low 0.967 | locus YDL040C, strain nat1, active compounds read low 0.99 | locus YDL185W, strain tfp1, active compounds read low 0.959 | locus YDR001C, strain nth1, active compounds read low 0.991 | locus YDR069C, strain doa4, active compounds read low 0.966 | locus YDR137W, strain rgp1, active compounds read low 0.854 | locus YDR150W, strain NUM1, active compounds read low 0.964 | locus YDR159W, strain sac3, active compounds read low 0.989 | locus YDR195W, strain ref2 1.04 | locus YDR297W, strain sur2, active compounds read low 0.979 | locus YDR334W, strain swr1, active compounds read low 0.98 | locus YDR335W, strain msn5, active compounds read low 0.973 | locus YDR388W, active compounds read low 0.975 | locus YEL003W, strain gim4, active compounds read low 0.951 | locus YEL037C, strain rad23, active compounds read low 0.979 | locus YEL061C, strain CIN8 (second series), active compounds read low 0.98 | locus YER015W, strain faa2, active compounds read low 0.991 | locus YER016W, strain bim1, active compounds read low 0.99 | locus YER110C, active compounds read low 0.967 | locus YER111C, strain swi4, active compounds read low 0.964 | locus YER155C, strain BEM2 (second series), active compounds read low 0.9 | locus YFR010W, strain ubp6, active compounds read low 0.974 | locus YGL167C, strain pmr1, active compounds read low 0.991 | locus YGL173C, strain kem1, active compounds read low 0.979 | locus YGL227W, strain vid30, active compounds read low 0.974 | locus YGL240W, strain doc1, active compounds read low 0.969 | locus YGL253W, strain hxk2, active compounds read low 0.981 | locus YHR013C, strain ard1, active compounds read low 0.849 | locus YHR027C, strain rpn1, active compounds read low 0.989 | locus YHR094C, strain hxt1, active compounds read low 0.961 | locus YHR142W, strain chs7, active compounds read low 0.884 | locus YHR200W, strain rpn10, active compounds read low 0.977 | locus YIL073C, strain SPO22, active compounds read low 0.739 | locus YIL125W, strain kgd1, active compounds read low 0.97 | locus YIR030C, strain dcg1, active compounds read low 0.945 | locus YJL092W, strain hpr5, active compounds read low 0.965 | locus YJL095W, strain BCK1 (second series), active compounds read low 0.985 | locus YJL115W, strain asf1, active compounds read low 0.991 | locus YJL154C, strain vps35, active compounds read low 0.984 | locus YJL164C, strain tpk1, active compounds read low 0.945 | locus YJL166W, strain qcr8, active compounds read low 0.909 | locus YJL168C, strain set2, active compounds read low 0.979 | locus YJL187C, strain SWE1, active compounds read low 0.978
active: locus YAL013W, strain DEP1, active compounds read low 0.909 | locus YCL029C, strain bik1, active compounds read low 0.901 | locus YDL035C, strain GPR1, active compounds read low 0.8 | locus YDL074C, strain BRE1, active compounds read low 0.622 | locus YDL101C, strain DUN1, active compounds read low 0.84 | locus YDL134C, strain PPH21, active compounds read low 0.807 | locus YDL192W, strain arf1, active compounds read low 0.912 | locus YDR101C, strain arx1, active compounds read low 0.881 | locus YDR162C, strain NBP2, active compounds read low 0.642 | locus YDR318W, strain mcm21, active compounds read low 0.819 | locus YDR392W, strain spt3, active compounds read low 0.476 | locus YDR502C, strain sam2, active compounds read low 0.799 | locus YEL061C, strain CIN8, active compounds read low 0.855 | locus YER155C, strain BEM2, active compounds read low 0.585 | locus YER167W, strain BCK2, active compounds read low 0.807 | locus YGL078C, strain dbp3, active compounds read low 0.916 | locus YGL086W, strain mad1, active compounds read low 0.867 | locus YGL248W, strain PDE1, active compounds read low 0.788 | locus YGR078C, strain PAC10, active compounds read low 0.708 | locus YGR135W, strain pre9, active compounds read low 0.739 | locus YGR229C, strain SMI1, active compounds read low 0.651 | locus YGR252W, strain gcn5, active compounds read low 0.705 | locus YHR030C, strain SLT2, active compounds read low 0.911 | locus YHR079C, strain IRE1 (second series), active compounds read low 0.816 | locus YHR129C, strain ARP1, active compounds read low 0.837 | locus YIL066C, strain RNR3, active compounds read low 0.722 | locus YJL095W, strain BCK1, active compounds read low 0.665 | locus YJL129C, strain trk1, active compounds read low 0.843 | locus YJL134W, strain LCB3, active compounds read low 0.892 | locus YJL187C, strain SWE1 (second series), active compounds read low 0.839
